Among the data in PubChem BioAssay AID463173 (ICCB-Longwood Screening Facility, Harvard Medical School, 2010) are survival values, retold here.

In all, about 52,000 compounds went through this assay and about 4,300 (8.3%) were called active. This is one part of a sample in which actives are shown more often than they occur. Values without a mark were called inactive. No stated cut-off is given here; in the data, active means survival mostly below about 52% (no sharp cut-off); inactive means mostly above about 56%.

In this assay the test system is DeltatarO mutant. Put plainly: S. aureus survival, RN4220 and DeltatarO strains – OD600, teichoic acid synthesis inhibitors, primary screen (AID 463173). The note with it: S. aureus RN4220 wild type/DeltatarO growth, OD600, 18 h, stronger effect = lower value, screened at 18.75 µg/mL (by protocol).
As to `COc1ccc(OC)c(NS(=O)(=O)c2ccc3[nH]c4c(c3c2)CCCCC4)c1`, the survival is 77%. Next, `Cc1cc(C)cc(NS(=O)(=O)c2ccc(-n3cccn3)cc2)c1`: 75%; `CCOc1ccc(NC(=O)c2oc3ccccc3c2NC(=O)C2CCCCC2)cc1`: 103%; `CCc1ccc(OC(C)C(=O)N2CCC(c3nc4ccccc4o3)CC2)cc1` (centres undefined): 85%. For the compound `CCCSc1ncc(Cl)c(C(=O)Nc2scc(-c3ccc(C)cc3)c2C(=O)OCC)n1`, the survival is 62%. Next, `CCN(c1ncnc2c1cnn2-c1cc(Cl)ccc1C)C1CCCCC1`: 73%; `CCN(CC)CCOC(=O)c1ccc(NC(=O)c2cc3c(s2)-c2ccccc2OC3)cc1`: -7% (active). Next, `COc1cccc(-c2cc(C(=O)Nc3ccn(Cc4ccc(C)cc4)n3)no2)c1`: 33% (active); `COc1ccc(-c2noc(-c3ccc(NCc4ccco4)c([N+](=O)[O-])c3)n2)cc1`: 43%. Next, `Cc1cccc(-c2nc(CN3CCCC(C(=O)N4CCN(c5cc(Cl)ccc5C)CC4)C3)c(C)o2)c1` (centres undefined): 68%. Consider `Cn1nnnc1SCCCNCc1ccc(-c2cccc(Cl)c2)o1`, for which the survival was 97%. As to `O=C(Nc1nnc(C(F)(F)F)s1)c1ccccc1`, the survival was 24% (active). On to `CCn1c(C(=O)NCc2ccccc2)cc2sc(Cl)cc21`, for which the survival was 34% (active). In the case of `CCOC(=O)C1CC1c1ccccc1` (centres undefined), the survival is 81%. In the case of `CCOc1cc(C(=O)Nc2cccc(-c3nc4ccccc4o3)c2)cc(OCC)c1OCC`, the survival is 51%. Consider `c1ccc2c(NC3CCCC3)nc(N3CCNCC3)nc2c1`, for which the survival is 26%. Next, `Cc1cc(F)ccc1S(=O)(=O)Nc1ccc2oc3c(c2c1)CC(C)CC3` (centres undefined): 56%; `Cc1ccc(NC(=O)Cn2nc(C)c3nn(-c4ccc(Cl)cc4)c(C)c3c2=O)cc1C`: 75%. Next, `COc1ccc(C2Sc3ccccc3NC3=C2C(=O)c2ccccc23)c(OC)c1OC` (centres undefined): 77%; `Cc1cccc(Cc2c(C)nc3nc(SCC(=O)NCc4ccccc4)nn3c2C)c1`: 40% (active).

For `Cc1cc(N2CCN(C)CC2)nc2ccc(NC(=O)Nc3ccccc3)cc12`, the survival was 65%. Next, `CC1CCN(S(=O)(=O)c2ccc3c(c2)CCN3C(=O)Nc2ccccc2Br)CC1`: 76%.

On to `O=C(c1cc2ccc3cccnc3c2[nH]1)N1CCN(c2cccc(C(F)(F)F)c2)CC1`, for which the survival was 0% (active). Next, `CCc1ccc(-n2nc(C)c3c(C(=O)N4CCN(c5ccccc5)CC4)cc(C)nc32)cc1`: 94%. Next, `COc1ccc(-c2cc(C(F)(F)F)n3nc(C(=O)Nc4cc(C)ccc4C)cc3n2)cc1`: 70%; `O=C(c1ccc2c(Cl)c3c(nc2c1)CCCC3)N1CCN(c2ccccc2F)CC1`: -3% (active).

Take `Cc1cccc(Cc2c(C)nc3nc(SCC(=O)NCc4ccc(F)cc4)nn3c2C)c1`: the survival was 56%. Next, `CS(=O)(=O)c1ncc(Cl)c(C(=O)N(Cc2ccc(Cl)cc2)Cc2ccco2)n1`: 4% (active); `Cc1ccc(C(=O)c2oc3ccccc3c2NC(=O)Cc2ccccc2)cc1`: 50%; `COc1ccc(CCNC(=O)CCCCn2c(=O)c3ccccc3n(Cc3ccccc3C)c2=O)cc1OC`: 95%. Turning to `CCOc1ccc(Nc2c(S(=O)(=O)c3ccc(Cl)cc3)cnc3ccc(OC)cc23)cc1`, the survival is 67%. Next, `O=c1c2ccccc2nc(-c2ccccc2)n1CCCn1ccnc1`: 107%. Next, `COc1ccc(CN2C(=O)C(NC(=O)c3ccccc3OC)(C(F)(F)F)N=C2c2ccccc2)cc1` (centres undefined): 87%; `Cc1ccc(N(Cc2cccs2)C(=O)c2ccc(OC(C)C)cc2)cc1`: 95%; `Cc1cccc2c1-c1sc(C(=O)N(C)c3cccc(C(F)(F)F)c3)cc1CO2`: 52%.

Turning to `Cc1ccc(CN(C(=O)COc2cccc([N+](=O)[O-])c2)c2ccccn2)o1`, the survival was 62%. Next, `Cc1ccc(CCNC(=O)Cn2ncc3c([nH]c4ccc(C)cc43)c2=O)cc1`: 119%. Next, `COc1cc(NC(=O)c2cc3cc4ccc(OC)c(Cl)c4nc3s2)cc(OC)c1`: 98%; `CCc1ccc(NC(=O)CSc2nccn2-c2ccc(OC)cc2)cc1`: 107%; `COc1ccc(C)cc1NS(=O)(=O)c1ccc2c(c1)[C@H]1C=CC[C@H]1[C@@H](c1cccc(Cl)c1)N2`: 57%.

For `CN(C)c1ccc(CNC(=O)CN2C(=O)CSc3ccc(S(=O)(=O)N4CCCC4)cc32)cc1`, the survival was 80%. Next, `CCN1CCSc2ccc(C(=O)NCc3ccccc3Br)cc21`: 62%; `O=C(Nc1c(C(=O)N2CCN(c3ccccc3F)CC2)oc2ccccc12)c1ccc(Br)o1`: 80%; `O=c1[nH]c2nonc2nc1/C=C(\O)c1ccccc1`: 15% (active). Next, `CCN1CCN(C(=O)c2ccc3c(c2)N(Cc2ccccc2)C(=O)c2ccccc2S3=O)CC1` (centres undefined): 104%; `Cc1ccc(C#N)c(SCC(=O)O)n1`: 91%. Next, `O=C(Nc1c2c(nn1-c1ccc(Cl)cc1)CS(=O)(=O)C2)c1cccc(Cl)c1`: 71%.

Turning to `CCOC(=O)c1cc2c(=O)n3ccccc3nc2n(Cc2ccco2)c1=NC(=O)c1ccc(OCC)cc1`, the survival was 37% (active). For the compound `Cc1ccc(SCC(=O)Nc2ccc3oc(-c4ccccc4C)nc3c2)cc1`, the survival is 50%. Next, `COc1ccc(C(=O)n2nc(-c3ccc(Cl)cc3)nc2NCc2ccco2)cc1`: 115%. Next, `COc1ccc(CC(=O)Nc2ccc3nc(N4CCCCC4)cc(C)c3c2)cc1`: 51% (active). Next, `CCOC(=O)c1c(-c2ccccc2)oc2ccc(N(C(C)=O)S(=O)(=O)c3ccc(CC)cc3)cc12`: 69%; `CSc1ncc(C(=O)N2CCN(c3cccc(C(F)(F)F)c3)CC2)c(C)n1`: 69%; `CCOc1ccc(NC(=O)NCCN2CCN(c3ccccc3F)CC2)cc1`: 87%.

With `CNC(=O)CSc1ncnc2sc3c(c12)CCCC3`, the survival was 80%. Next, `Cc1ccccc1N1CCN(S(=O)(=O)c2nnc(NC(=O)c3ccc(C(C)C)cc3)s2)CC1`: 38% (active); `Cc1ccc(-c2cc(-c3coc4ccc(Cl)cc4c3=O)c3c(n2)-c2ccccc2OC3)cc1`: 77%. Next, `Cc1nc2ccccc2c(=O)n1CC(C)C`: 64%. Next, `CCOc1ccccc1NC(=O)Cn1ncc2c([nH]c3ccccc32)c1=O`: 126%. `O=S(=O)(Nc1ccc(Br)cc1F)c1ccc2nc(-c3ccccc3)[nH]c2c1`: the survival was 72%. Turning to `Cc1nc2c3cccnc3nn2c(C)c1CCC(=O)NCc1ccccc1`, the survival was 110%.

Regarding `COc1cc(C(=O)Nc2ccc3oc(-c4ccc(C)c(Br)c4)nc3c2)cc(OC)c1OC`, the survival was 93%.

Turning to `COc1ccc(Br)cc1C(=O)Nc1cccc2ccc(C)nc12`, the survival is 73%.

Consider `Cc1ccc(S(=O)(=O)NCCSc2nnnn2-c2ccc(Cl)c(C(=O)O)c2)cc1`, for which the survival was 138%. Next, `CCOc1ccc2[nH]c(=O)c(CN(Cc3ccccc3OC)C(=O)N3CCCC3)cc2c1`: 96%; `COc1ccc(CNC(=O)C(=O)NCC(c2ccco2)S(=O)(=O)c2ccc(C)cc2)cc1` (centres undefined): 124%; `Cc1ccc(C(=O)N2CCCCC2)cc1NC(=O)c1nsc2ccccc12`: -4% (active). Regarding `Cc1ccc2nc(-c3ccccc3F)c(Nc3ccc(Cl)cc3)n2c1`, the survival is 16%. Next, `Cc1cccc(N2CCN(C(=O)Cn3c(-c4cccs4)cc4ccccc43)CC2)c1C`: 78%; `O=C(CN1C(=O)C(c2ccc(F)cc2)=NC12CCCCCC2)Nc1ccc(F)c(Cl)c1`: 40% (active). Next, `COC(=O)c1ccc(-c2nc3ccc(C)cc3o2)cc1`: 102%; `CC(C)c1ccc(NC(=O)Cn2c(=O)n(CCc3ccccc3)c(=O)c3ccccc32)cc1`: 82%; `COc1ccccc1-c1nc2c3c(-c4ccccc4)c(-c4ccccc4)oc3ncn2n1`: 70%.

Consider `CCC(=O)N1c2ccccc2CC1C(=O)NCCN1CCN(c2cccc(C)c2C)CC1` (centres undefined), for which the survival was 77%. As for `Cc1ccc2c(=O)cc(C(=O)Nc3sc4c(c3C(=O)NCC3CCCO3)CCC4)oc2c1` (centres undefined), the survival was 71%. Next, `COc1cc(C(=O)Nc2ccc(-c3nc4cc(C)c(C)cc4o3)cc2)cc(OC)c1OC`: 59%; `CCCCSc1nnc2c(n1)OC(c1ccc(C)s1)Nc1ccccc1-2` (centres undefined): 41% (active). On to `CCOc1ccccc1CNC(=O)CCCn1c(=O)c2cccn2c2ccc(F)cc21`, for which the survival was 33% (active).

For `Cc1ccc(C)c(N2CCN(S(=O)(=O)c3c(C)nc4sccn4c3=O)CC2)c1`, the survival is 92%. Next, `CCOc1ccc(OCC)c(NC(=O)C2CCCN(S(=O)(=O)c3cc(Br)cc4c3N(C(=O)CC)CC4)C2)c1` (centres undefined): 100%; `COc1cccc(-c2cc(C(=O)NCc3ccc(F)cc3)no2)c1`: 30% (active); `CCc1ccc(NC(=O)CNC(=O)Cn2c(C)cc3ccccc3c2=O)cc1`: 114%.

Turning to `COc1ccc(-c2nn(-c3ccc(C)cc3)c3c2cnc2ccc(C)cc23)cc1OC`, the survival was 76%. Next, `COc1ccc(Cl)cc1NC(=O)Cn1nc(C(F)(F)F)c2c1CCCC2`: 35% (active); `CCc1ccc(NC(=O)CSc2ccc3nnc(CCNS(=O)(=O)c4ccc(OC)cc4)n3n2)cc1`: 81%; `Nc1ncc(S(=O)(=O)Nc2ccc(OC(F)(F)F)cc2)cn1`: 79%. Next, `CCC12CN3CC(C)(CN(C1)C3c1ccc(O)cc1O)C2=O` (centres undefined): 78%; `COc1ccc(/C=C2\SC(=S)N(CCC(=O)NCCO)C2=O)cc1`: 104%. Next, `CC(CNC(=O)c1ccc(Cn2c(SCc3ccccc3)nc3cccnc32)cc1)c1ccccc1` (centres undefined): 69%.
